# The supplement of paper PMC13380429
# Values without a mark were called inactive.
# System: Vero E6 infected with SARS-CoV-2
# Experiment: inhibition of SARS-CoV-2 cytopathic effect; higher = more antiviral protection, active = above 15
# Details: 1 nM; 48 h
row,Structure (SMILES),inhibition of SARS-CoV-2 cytopathic effect [%]
1,COc1nccc(-c2c(-c3ccc(F)cc3)ncn2[C@H]2CC[C@H](O)CC2)n1,5.42
2,C[C@]12C/C(=C/O)C(=O)C[C@@H]1CC[C@@H]1[C@@H]2CC[C@@]2(C)[C@H]1CC[C@]2(C)O [Oxymetholone],0.88
3,Cc1cc(C)c2c(N)c(C(=O)NCc3ccc(Cl)cc3)sc2n1,1.18
4,Cc1[nH]cnc1CN1CCc2c(c3ccccc3n2C)C1=O [alosetron],-0.13
5,CN(C/C=C/C#CC(C)(C)C)Cc1cccc2ccccc12 [terbinafine],5.77
6,C[S+]([O-])c1ccc(-c2nc(-c3ccc(F)cc3)c(-c3ccncc3)[nH]2)cc1 (stereo not given),-0.95
7,CCCCOc1ccc(C(=O)CCN2CCCCC2)cc1 [dyclonine],2.76
8,COc1cc2c(cc1OC)[C@@H]1Cc3ccc(OC)c(OC)c3CN1CC2 [rotundine],-0.42
9,OCCNCCCOc1cccc(Cl)c1Cl,1.41
10,NCCCCN(Cc1nc2ccccc2[nH]1)[C@H]1CCCc2cccnc21,-0.42
11,O=C(O)C1(C(=O)O)CCC1.[NH2-].[NH2-].[Pt+2] [carboplatin],2.35
12,Cc1ccc(O)c([C@H](CCN(C(C)C)C(C)C)c2ccccc2)c1 [tolterodine],2.11
13,O=C(O)CNC(=O)c1ccccc1I [2-iodohippuric-acid],3.32
14,C[C@@H](NC(=O)c1ncnc(N)c1Cl)c1ncc(C(=O)Nc2cc(C(F)(F)F)c(Cl)cn2)s1,-0.01
15,C[C@@H](CN(C)C)CN1c2ccccc2Sc2ccccc21 (racemic) [alimemazine],-2.63
16,CC1=C(CC(=O)O)c2cc(F)ccc2/C1=C\c1ccc([S+](C)[O-])cc1 (stereo not given) [sulindac],-0.99
17,NCCNCCNCCN [trientine],-0.43
18,Oc1c(I)cc(Cl)c2cccnc12 [clioquinol],-4.79
19,O=C(NNC(=O)c1ccc(CNS(=O)(=O)c2ccc(F)c(Cl)c2)cc1)c1ccccc1,-1.42
20,CC1=C(/C=C/C(C)=C/C=C/C(C)=C/CO)C(C)(C)CCC1 [retinol],-0.49

row,Structure (SMILES),inhibition of SARS-CoV-2 cytopathic effect [%]
1,CN(C)CCC(c1ccc(Br)cc1)c1ccccn1 (stereo not given) [brompheniramine],4.45
2,COc1ccc(-c2c(C)c(C(=O)NN3CCCCC3)nn2-c2ccc(Cl)cc2Cl)cc1,-1.3
3,CN(C[C@@H]1COCCO1)S(=O)(=O)Nc1ccc2ccc3ncc(-c4cnn(C)c4)cc3c(=O)c2c1,-0.78
4,OCCNC1CCCc2c1[nH]c1ccc(-c3ccccc3)cc21 (stereo not given) [casin],-1.66
5,CCCCCCCN(CC)CCC[C@@H](O)c1ccc(NS(C)(=O)=O)cc1 (racemic) [ibutilide],-3.47
6,NCCCCN [putrescine],2.4
7,C=CC(=O)Nc1cccc(C)c1Nc1ncc2cc(-c3c(Cl)c(OC)cc(OC)c3Cl)ccc2n1,-1.66
8,CN1C[C@@H](NS(=O)(=O)N(C)C)C[C@@H]2c3cccc4c3c(cn4C)C[C@H]21 [mesulergine],-0.67
9,CCn1cc(C(=O)O)c(=O)c2cnc(N3CCCC3)nc21 [piromidic-acid],-0.85
10,O=S(=O)(/N=C/c1c(O)ccc2ccccc12)c1cccs1,1.63
11,NS(=O)(=O)Cc1noc2ccccc12 [zonisamide],-1.19
12,CN(C(=O)Cc1ccccc1)[C@H](CN1CCCC1)c1ccccc1,-2.98
13,CC(=O)NCCCOc1ccc(C(=O)N2CCC(N3C(=O)CCc4ccccc43)CC2)cc1,2.92
14,O=[N+]([O-])c1cncn1CCN1CCOCC1 [nimorazole],-1.41
15,C=CCc1ccc(O)c(-c2cc(CC=C)ccc2O)c1 [magnolol],-1.26
16,c1ccc2sc(SNC3CCCCC3)nc2c1 [N-cyclohexyl-2-benzothiazolesulfenamide],2.74
17,CCC[C@@H]1C[C@@H](C(=O)N[C@@H]([C@H]2O[C@H](SC)[C@H](O)[C@@H](O)[C@H]2O)[C@H](C)Cl)N(C)C1,0.61
18,CC(C)Oc1ccc(-c2nn([C@@H](C)c3oc4ccc(F)cc4c(=O)c3-c3cccc(F)c3)c3ncnc(N)c23)cc1F,1.54
19,CC(C)[C@@H](C)/C=C/[C@@H](C)[C@H]1CC[C@H]2/C(=C/C=C3\C[C@@H](O)CC[C@@H]3C)CCC[C@]12C [dihydrotachysterol],-0.76
20,C=Cc1c(C)c2cc3nc(c(CC(=O)O)c4[n-]c(cc5nc(cc1[n-]2)C(C)=C5CC)c(C)c4C(=O)O)[C@@H](CCC(=O)O)[C@@H]3C.[Cu+2] [chlorophyllin-copper],-0.37
